Test results published in PubChem BioAssay (NCI).
This is part of a sample that, as a whole, favours compounds with a hit. Of some 79,000 tested, about 15% had one in any assay. A number with no mark means an inactive call. Active and inactive are the calls of the source. Cut-off read from the data, not from the text of the source: active = growth inhibition above about 70%; inactive = the rest.

Assays:
[1] = NCI Yeast Anticancer Drug Screen. Data for the rad50 strain (AID 155);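 note: 0% = growth of vehicle-only cultures of the same strain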; conditions: S. cerevisiae rad50 strain growth inhibition, hits give high values
Summary of the method: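 Growth of the mutant yeast was measured after compound exposure and referenced to vehicle-treated cultures.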

[2] = NCI Yeast Anticancer Drug Screen. Data for the mec2-1 strain (AID 157); conditions: S. cerevisiae mec2-1 strain, hits give high values
Summary of the method: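 Readout is yeast growth inhibition, normalised to vehicle-treated controls, in the mec2-1 strain exposed to compound.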

[3] = NCI Yeast Anticancer Drug Screen. Data for the sgs1 mgt1 strain (AID 161);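 note: 0% = growth of cultures given vehicle only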; conditions: S. cerevisiae sgs1 mgt1 strain, hits give high values
Summary of the method: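 Yeast cells carrying a defined DNA-repair defect were exposed to test compounds. Growth inhibition was measured relative to vehicle-treated controls.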

[4] = NCI Yeast Anticancer Drug Screen. Data for the cln2 rad14 strain (AID 165);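 note: 0% = growth equal to vehicle treated cultures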; conditions: S. cerevisiae cln2 rad14 strain, hits give high values
Summary of the method: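 Relative to vehicle controls, growth inhibition of compound-treated cln2 rad14 yeast was recorded.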

[5] = NCI Yeast Anticancer Drug Screen. Data for the bub3 strain (AID 167); conditions: S. cerevisiae bub3 mutant strain, hits give high values
Summary of the method: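 Whole-cell yeast assay. The mutant strain was incubated with compounds, and growth inhibition was determined by comparison with vehicle-treated cells.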

[6] = NCI Yeast Anticancer Drug Screen. Data for the mlh1 rad18 strain (AID 175); conditions: S. cerevisiae mlh1 rad18 strain growth inhibition, hits give high values
Summary of the method: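 Test agents were incubated with a yeast strain of defined genotype (DNA damage repair defect). Inhibition of growth was derived by comparison with vehicle-exposed cultures.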

[7] = at 5.0 µM (retest, dose inferred, filed as 0.5)
[8] = at 50.0 µM (retest, dose inferred, filed as 5.0)

SMILES	growth inhibition [1, 7]	growth inhibition [1, 8]	growth inhibition ([1]; at 50.0 µM)	growth inhibition [2, 7]	growth inhibition [2, 8]	growth inhibition ([2]; at 50.0 µM)	growth inhibition [3, 7]	growth inhibition [3, 8]	growth inhibition ([3]; at 50.0 µM)	growth inhibition [4, 7]	growth inhibition [4, 8]	growth inhibition ([4]; at 50.0 µM)	growth inhibition [5, 7]	growth inhibition [5, 8]	growth inhibition ([5]; at 50.0 µM)	growth inhibition [6, 7]	growth inhibition [6, 8]	growth inhibition ([6]; at 50.0 µM)
O=C(NC(Cc1ccc(I)cc1)C(=O)O)c1cccc(Br)c1 (configuration not stated)	24%	39%	-14.4%	13%	6%	-35%	23%	37%	-20.5%	17%	34%	-8.15%	21%	29%	-28.9%	23%	32%	-15.9%
CCC/C(=N\NC(=S)N(C)C)c1ccccn1	89% (active)	99% (active)	99.5% (active)	97% (active)	99% (active)	99.6% (active)	88% (active)	99% (active)	99.5% (active)	80% (active)	99% (active)	99.4% (active)	85% (active)	98% (active)	99.5% (active)	94% (active)	99% (active)	99.5% (active)
CC[N+]1(C)CC2CCC(CC2)C1 (configuration not stated)	-2%	-5%	-1.6%	-3%	-3%	35%	-4%	-2%	7.2%	-4%	-6%	72% (active)	-3%	2%	-7.15%	-4%	-3%	7.35%
O=C1CCC(Cc2ccc(Br)cc2)C(=O)N1 (configuration not stated)	-4%	7%	-11.7%	-4%	1%	7.2%	19%	96% (active)	93.7% (active)	-3%	3%	-77.2%	-6%	-1%	-54%	-6%	5%	-2.1%
CC1=CC(C2/C(=N/O)C=C(C)CC2(C)C)C(O)C(C)(C)C1 (configuration not stated)	7%	95% (active)	99.2% (active)	-18%	99% (active)	98.2% (active)	-4%	96% (active)	98.8% (active)	-1%	97% (active)	97.8% (active)	-23%	92% (active)	98.2% (active)	-3%	98% (active)	98.7% (active)
O=C1OC(c2ccccc2)(c2ccccc2)Cc2ccccc21	-4%	20%	94% (active)	-9%	-4%	96% (active)	-7%	-16%	91% (active)	-4%	7%	91.3% (active)	-27%	-13%	90.8% (active)	-21%	8%	94.8% (active)
OC(c1cc(-c2ccccc2)nc2c(Cl)cc(Cl)cc12)C1CCCCN1 (configuration not stated)	14%	97% (active)	99.5% (active)	18%	92% (active)	99.6% (active)	18%	98% (active)	99.1% (active)	3%	98% (active)	98.3% (active)	2%	99% (active)	97.5% (active)	11%	96% (active)	98.8% (active)
CCSC(=Nc1nc2ccc(NC(C)=O)cc2s1)SCC	5%	96% (active)	97.2% (active)	-3%	97% (active)	98% (active)	-1%	97% (active)	98.5% (active)	-3%	83% (active)	96.5% (active)	-2%	94% (active)	96% (active)	-2%	96% (active)	97.5% (active)
COc1ccc(N=Nc2ccc3oc(=O)c(C(=O)Nc4ccccc4C)cc3c2)cc1	3%	98% (active)	96.8% (active)	-18%	97% (active)	97% (active)	-8%	96% (active)	97.5% (active)	1%	86% (active)	93% (active)	-5%	86% (active)	97.7% (active)	-2%	98% (active)	97.5% (active)
